Measurements from the supplement of paper PMC11732987, “Enantioselective OTUD7B fragment discovery through chemoproteomics screening and high-throughput optimisation” (Communications Chemistry, 2025).

What was measured:
Assay in all cases: log2 ratio of Biotin-Ahx-Ub-VS probe labelling (fragment/DMSO); higher = less target engagement (more negative = stronger competition), active = hit call of the paper (q ≤ 0.05, log2 ratio ≤ -1)
Conditions in all cases: compound concentration: 200 uM; treatment time: 3 h
[1] = biological target: T1, USP19 (UniProt O94966)
T1 sequence (whole entry): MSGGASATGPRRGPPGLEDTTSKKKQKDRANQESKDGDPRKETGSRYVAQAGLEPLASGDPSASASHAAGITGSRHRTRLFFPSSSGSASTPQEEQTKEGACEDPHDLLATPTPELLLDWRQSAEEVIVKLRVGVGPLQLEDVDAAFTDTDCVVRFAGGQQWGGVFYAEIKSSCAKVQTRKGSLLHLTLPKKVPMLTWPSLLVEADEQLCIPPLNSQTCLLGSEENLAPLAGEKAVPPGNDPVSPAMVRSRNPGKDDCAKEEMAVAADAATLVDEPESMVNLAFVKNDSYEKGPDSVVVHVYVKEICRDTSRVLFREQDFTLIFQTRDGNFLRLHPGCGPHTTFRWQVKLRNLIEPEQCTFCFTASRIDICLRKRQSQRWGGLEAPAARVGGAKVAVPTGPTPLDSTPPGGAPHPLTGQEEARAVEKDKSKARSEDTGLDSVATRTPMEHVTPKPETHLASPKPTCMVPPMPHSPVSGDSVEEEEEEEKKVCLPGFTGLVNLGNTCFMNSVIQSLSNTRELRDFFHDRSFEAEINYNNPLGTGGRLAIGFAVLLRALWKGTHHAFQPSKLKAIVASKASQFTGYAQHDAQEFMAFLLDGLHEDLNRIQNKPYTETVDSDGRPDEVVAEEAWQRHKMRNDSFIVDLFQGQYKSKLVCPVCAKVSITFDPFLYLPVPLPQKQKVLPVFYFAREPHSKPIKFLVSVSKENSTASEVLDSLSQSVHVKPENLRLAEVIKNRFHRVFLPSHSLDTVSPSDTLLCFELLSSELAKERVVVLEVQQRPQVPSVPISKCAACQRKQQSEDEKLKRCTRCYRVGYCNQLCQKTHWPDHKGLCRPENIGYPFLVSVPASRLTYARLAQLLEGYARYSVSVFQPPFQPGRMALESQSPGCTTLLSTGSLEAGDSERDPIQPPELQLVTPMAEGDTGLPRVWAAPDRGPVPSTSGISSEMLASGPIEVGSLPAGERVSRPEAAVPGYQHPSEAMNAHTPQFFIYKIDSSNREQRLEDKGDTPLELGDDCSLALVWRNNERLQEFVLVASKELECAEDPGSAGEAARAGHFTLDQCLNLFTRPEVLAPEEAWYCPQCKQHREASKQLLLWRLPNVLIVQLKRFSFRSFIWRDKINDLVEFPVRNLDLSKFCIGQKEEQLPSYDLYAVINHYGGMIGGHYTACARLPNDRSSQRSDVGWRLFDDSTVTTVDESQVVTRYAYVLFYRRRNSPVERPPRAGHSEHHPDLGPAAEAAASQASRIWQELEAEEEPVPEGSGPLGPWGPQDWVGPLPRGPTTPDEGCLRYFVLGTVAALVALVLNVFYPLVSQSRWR
Method in brief: (§1)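 Each value is an average log2 ratio of fragment to vehicle, tested by unpaired t-test. The underlying Spectronaut label-free quantities were global-median-normalised, and only proteins with ≥2 unique peptides were included. Triplicate HEK293T lysate samples (495 µg) were exposed to fragment at 200 µM or vehicle for 3 h, then to Biotin-Ahx-Ub-VS at 0.5 µM final for 1 h, before NeutrAvidin enrichment of labelled DUBs, LysC and trypsin digestion, and diaPASEF LC-MS/MS.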

[2] = biological target: USP24 (UniProt Q9UPU5)
Method in brief: as §1

[3] = biological target: T2, USP25 (UniProt Q9UHP3)
T2 sequence (whole entry): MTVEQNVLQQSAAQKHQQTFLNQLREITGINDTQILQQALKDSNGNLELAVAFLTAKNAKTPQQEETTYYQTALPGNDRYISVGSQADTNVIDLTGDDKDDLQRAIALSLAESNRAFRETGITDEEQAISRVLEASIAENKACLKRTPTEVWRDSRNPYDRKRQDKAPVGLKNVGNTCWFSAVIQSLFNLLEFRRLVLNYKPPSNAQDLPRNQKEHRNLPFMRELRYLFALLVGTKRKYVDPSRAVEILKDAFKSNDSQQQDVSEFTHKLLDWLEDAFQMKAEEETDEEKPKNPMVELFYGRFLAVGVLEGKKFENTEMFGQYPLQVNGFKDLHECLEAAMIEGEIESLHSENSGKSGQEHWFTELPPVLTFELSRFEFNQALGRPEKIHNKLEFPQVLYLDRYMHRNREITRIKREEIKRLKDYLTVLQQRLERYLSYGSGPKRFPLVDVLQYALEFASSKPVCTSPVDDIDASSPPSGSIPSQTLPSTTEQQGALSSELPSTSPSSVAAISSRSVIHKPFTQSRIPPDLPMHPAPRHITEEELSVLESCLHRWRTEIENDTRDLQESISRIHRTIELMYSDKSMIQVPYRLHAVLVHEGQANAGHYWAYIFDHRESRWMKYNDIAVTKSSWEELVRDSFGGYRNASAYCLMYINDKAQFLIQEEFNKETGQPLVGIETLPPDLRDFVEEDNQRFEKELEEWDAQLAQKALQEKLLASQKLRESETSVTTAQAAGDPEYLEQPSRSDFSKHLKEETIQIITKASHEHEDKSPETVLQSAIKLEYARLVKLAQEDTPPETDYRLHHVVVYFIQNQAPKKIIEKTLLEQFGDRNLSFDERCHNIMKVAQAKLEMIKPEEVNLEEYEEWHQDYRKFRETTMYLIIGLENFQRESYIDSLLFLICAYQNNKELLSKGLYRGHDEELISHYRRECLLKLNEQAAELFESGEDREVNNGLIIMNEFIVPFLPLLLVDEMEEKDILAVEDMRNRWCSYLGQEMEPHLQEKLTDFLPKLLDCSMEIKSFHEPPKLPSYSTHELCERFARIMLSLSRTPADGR
Method in brief: as §1

[4] = biological target: T3, USP28 (UniProt Q96RU2)
T3 sequence (whole entry): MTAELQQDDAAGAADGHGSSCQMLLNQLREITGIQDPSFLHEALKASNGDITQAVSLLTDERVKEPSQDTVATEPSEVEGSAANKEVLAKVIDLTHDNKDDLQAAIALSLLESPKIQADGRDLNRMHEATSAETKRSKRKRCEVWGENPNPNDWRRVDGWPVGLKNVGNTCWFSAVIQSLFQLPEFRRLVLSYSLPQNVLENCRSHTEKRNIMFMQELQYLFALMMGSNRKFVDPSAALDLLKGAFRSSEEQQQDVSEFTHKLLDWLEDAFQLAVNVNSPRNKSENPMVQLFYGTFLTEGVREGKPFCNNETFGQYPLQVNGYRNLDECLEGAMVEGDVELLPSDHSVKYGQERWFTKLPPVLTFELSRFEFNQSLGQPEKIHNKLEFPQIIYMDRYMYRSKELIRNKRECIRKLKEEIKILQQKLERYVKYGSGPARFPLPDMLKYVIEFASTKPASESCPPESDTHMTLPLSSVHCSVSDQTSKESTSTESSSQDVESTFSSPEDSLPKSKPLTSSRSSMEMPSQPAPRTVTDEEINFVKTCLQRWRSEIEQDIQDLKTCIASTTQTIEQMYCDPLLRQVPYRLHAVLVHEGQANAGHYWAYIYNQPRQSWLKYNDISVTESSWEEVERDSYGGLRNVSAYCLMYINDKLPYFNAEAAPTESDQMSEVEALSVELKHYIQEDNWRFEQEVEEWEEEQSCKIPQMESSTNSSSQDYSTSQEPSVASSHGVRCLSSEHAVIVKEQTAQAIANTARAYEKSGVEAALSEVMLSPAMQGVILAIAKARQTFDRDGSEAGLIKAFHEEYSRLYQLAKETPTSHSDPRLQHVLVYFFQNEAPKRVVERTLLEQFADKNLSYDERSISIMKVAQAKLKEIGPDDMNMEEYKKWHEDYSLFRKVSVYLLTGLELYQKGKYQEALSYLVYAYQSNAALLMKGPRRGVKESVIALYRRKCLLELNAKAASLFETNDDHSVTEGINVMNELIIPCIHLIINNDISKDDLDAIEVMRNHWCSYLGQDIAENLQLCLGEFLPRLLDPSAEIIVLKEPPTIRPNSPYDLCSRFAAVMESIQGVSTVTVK
Method in brief: as §1

Measured: log2 ratio of Biotin-Ahx-Ub-VS probe labelling

Sequence of USP24 (Q9UPU5 whole entry): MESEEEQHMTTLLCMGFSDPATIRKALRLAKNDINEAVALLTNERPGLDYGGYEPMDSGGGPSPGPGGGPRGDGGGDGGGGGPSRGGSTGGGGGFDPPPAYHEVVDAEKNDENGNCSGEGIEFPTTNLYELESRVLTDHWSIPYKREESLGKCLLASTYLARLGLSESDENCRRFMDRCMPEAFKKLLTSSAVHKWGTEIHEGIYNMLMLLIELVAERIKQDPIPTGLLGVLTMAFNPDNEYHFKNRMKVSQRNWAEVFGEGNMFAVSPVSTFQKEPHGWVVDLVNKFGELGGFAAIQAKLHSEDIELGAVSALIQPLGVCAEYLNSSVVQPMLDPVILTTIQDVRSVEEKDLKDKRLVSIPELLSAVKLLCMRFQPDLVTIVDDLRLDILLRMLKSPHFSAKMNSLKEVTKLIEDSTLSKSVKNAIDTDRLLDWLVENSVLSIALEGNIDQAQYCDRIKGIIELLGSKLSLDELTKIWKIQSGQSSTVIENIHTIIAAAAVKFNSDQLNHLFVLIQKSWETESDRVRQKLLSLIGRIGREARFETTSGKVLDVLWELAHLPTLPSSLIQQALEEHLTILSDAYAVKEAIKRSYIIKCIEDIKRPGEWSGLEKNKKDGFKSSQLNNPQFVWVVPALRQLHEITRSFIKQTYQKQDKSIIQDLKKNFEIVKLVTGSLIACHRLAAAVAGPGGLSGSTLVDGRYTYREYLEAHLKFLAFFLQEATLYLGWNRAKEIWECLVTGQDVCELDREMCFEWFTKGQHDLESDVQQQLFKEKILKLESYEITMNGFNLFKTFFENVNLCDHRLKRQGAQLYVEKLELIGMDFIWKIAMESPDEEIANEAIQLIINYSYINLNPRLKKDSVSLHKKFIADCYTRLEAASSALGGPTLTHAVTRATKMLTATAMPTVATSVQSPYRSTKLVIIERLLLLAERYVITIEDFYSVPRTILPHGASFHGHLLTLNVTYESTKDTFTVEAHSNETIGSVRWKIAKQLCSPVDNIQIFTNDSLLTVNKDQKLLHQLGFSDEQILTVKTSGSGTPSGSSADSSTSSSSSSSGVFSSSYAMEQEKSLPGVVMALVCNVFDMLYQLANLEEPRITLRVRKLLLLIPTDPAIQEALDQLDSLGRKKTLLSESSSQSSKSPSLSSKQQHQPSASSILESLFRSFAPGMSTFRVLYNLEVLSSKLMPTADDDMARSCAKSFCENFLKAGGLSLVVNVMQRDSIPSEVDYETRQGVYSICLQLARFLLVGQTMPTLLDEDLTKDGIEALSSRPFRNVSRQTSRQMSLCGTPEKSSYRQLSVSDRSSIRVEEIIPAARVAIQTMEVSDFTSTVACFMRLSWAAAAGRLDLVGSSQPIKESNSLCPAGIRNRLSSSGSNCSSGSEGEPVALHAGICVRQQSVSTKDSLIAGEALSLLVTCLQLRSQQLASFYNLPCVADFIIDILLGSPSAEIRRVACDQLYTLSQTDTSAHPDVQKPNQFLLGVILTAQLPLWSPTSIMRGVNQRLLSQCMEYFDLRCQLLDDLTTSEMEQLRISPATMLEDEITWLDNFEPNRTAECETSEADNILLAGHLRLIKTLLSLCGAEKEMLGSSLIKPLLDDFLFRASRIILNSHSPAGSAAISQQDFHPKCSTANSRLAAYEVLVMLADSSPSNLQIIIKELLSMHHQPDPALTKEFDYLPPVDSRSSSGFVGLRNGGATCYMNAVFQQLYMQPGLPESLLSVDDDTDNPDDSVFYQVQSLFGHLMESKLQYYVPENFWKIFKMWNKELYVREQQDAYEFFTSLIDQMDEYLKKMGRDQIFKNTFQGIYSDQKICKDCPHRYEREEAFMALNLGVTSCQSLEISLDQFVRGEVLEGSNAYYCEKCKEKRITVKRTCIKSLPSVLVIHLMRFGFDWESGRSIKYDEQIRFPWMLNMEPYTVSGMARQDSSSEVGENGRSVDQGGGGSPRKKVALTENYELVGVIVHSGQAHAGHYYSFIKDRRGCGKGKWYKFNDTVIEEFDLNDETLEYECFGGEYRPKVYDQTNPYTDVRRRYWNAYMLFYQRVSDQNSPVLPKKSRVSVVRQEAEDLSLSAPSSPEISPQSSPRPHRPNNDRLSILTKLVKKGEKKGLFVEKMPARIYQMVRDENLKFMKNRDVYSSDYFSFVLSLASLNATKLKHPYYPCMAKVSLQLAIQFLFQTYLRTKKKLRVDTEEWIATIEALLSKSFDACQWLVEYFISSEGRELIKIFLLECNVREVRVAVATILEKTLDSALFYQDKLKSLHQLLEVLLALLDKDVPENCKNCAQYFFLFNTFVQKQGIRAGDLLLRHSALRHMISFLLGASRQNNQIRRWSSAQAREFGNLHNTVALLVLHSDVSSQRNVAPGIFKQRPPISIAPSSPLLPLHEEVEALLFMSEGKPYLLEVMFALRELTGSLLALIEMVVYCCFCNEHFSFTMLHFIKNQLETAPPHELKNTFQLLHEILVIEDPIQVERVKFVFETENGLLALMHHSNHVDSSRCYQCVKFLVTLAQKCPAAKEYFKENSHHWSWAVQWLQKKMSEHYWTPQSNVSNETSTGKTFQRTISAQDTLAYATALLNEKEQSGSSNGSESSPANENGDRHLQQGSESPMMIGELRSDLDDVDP

Cc1cccn2cc(CCNC(=O)CCl)nc12.Cl
inactive: [1] -0.279 | [2] -0.29 | [3] -0.0777 | [4] -0.334
